Reference: the supplement of paper PMC10849652
The full data set covers some 7,900 targets. This sample favours those with a hit. About 0.6% of all pairs of compound and target were hits. Unmarked numbers belong to inactive results.

Tests used:
Experiment in all cases: log2 fold change, soluble protein after heating vs DMSO (PISA); higher = thermal stabilisation; K562 cells, 10 uM, 30 min; active = over 0.2 and 3.5 SD of the protein, either way, in both replicates (recomputed)
[1] = compound: CC1=C(C=C(C=C1)NC(=O)C2=CC(=CC=C2)C(C)(C)C#N)NC3=CC4=C(C=C3)N=CN(C4=O)C
Outline: (§1)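 Soluble protein was quantified by TMTpro 16plex LC-MS/MS after channel sums were equalised. It was obtained as the supernatant after 21,000xg for 90 min from pooled aliquots of K562 cells (2×10^6 cells/mL, 10 μM compound, 30 min) heated for 3 min across 48°C-58°C and extracted in PBS with 0.5% NP-40 at 4°C. Thermal stability values are relative to control samples and come from duplicates. They are given as log2 fold changes.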

[2] = compound: CC1=C(C=C(C=C1)NC(=O)C2=CC(=CC=C2)N(C)C)NC(=O)C3=CC=C(C=C3)O
Outline: as §1

[3] = compound: CC1=CC=C(C=C1)SC2=C3C=C(SC3=CN=C2)C(=O)N
Outline: as §1

[4] = compound: CC1=NC(=CC=C1)C2=C(N=C(N2)C(C)(C)C)C3=CC4=NC=CN=C4C=C3
Outline: as §1

Nexturastat A = compound: CCCCN(Cc1ccc(C(=O)NO)cc1)C(=O)Nc1ccccc1 [Nexturastat A]
Outline: as §1

vemurafenib = compound: CCCS(=O)(=O)Nc1ccc(F)c(C(=O)c2c[nH]c3ncc(-c4ccc(Cl)cc4)cc23)c1F [vemurafenib]
Outline: as §1

[5] = compound: CCCS(=O)(=O)Nc1ccc(F)c(C(=O)c2c[nH]c3ncc(Cl)cc23)c1F
Outline: as §1

[6] = compound: CCCc1cc(C)[nH]c(=O)c1CNC(=O)c1cc(-c2ccnc(N3CCN(C)CC3)c2)cc2c1cnn2C(C)C
Outline: as §1

givinostat = compound: CCN(CC)Cc1ccc2cc(COC(=O)Nc3ccc(C(=O)NO)cc3)ccc2c1 [givinostat]
Outline: as §1

barasertib = compound: CCN(CCCOc1ccc2c(Nc3cc(CC(=O)Nc4cccc(F)c4)[nH]n3)ncnc2c1)CCOP(=O)(O)O [barasertib]
Outline: as §1

UniProt Q96T23, sequence (Q96T23 whole entry, looked up): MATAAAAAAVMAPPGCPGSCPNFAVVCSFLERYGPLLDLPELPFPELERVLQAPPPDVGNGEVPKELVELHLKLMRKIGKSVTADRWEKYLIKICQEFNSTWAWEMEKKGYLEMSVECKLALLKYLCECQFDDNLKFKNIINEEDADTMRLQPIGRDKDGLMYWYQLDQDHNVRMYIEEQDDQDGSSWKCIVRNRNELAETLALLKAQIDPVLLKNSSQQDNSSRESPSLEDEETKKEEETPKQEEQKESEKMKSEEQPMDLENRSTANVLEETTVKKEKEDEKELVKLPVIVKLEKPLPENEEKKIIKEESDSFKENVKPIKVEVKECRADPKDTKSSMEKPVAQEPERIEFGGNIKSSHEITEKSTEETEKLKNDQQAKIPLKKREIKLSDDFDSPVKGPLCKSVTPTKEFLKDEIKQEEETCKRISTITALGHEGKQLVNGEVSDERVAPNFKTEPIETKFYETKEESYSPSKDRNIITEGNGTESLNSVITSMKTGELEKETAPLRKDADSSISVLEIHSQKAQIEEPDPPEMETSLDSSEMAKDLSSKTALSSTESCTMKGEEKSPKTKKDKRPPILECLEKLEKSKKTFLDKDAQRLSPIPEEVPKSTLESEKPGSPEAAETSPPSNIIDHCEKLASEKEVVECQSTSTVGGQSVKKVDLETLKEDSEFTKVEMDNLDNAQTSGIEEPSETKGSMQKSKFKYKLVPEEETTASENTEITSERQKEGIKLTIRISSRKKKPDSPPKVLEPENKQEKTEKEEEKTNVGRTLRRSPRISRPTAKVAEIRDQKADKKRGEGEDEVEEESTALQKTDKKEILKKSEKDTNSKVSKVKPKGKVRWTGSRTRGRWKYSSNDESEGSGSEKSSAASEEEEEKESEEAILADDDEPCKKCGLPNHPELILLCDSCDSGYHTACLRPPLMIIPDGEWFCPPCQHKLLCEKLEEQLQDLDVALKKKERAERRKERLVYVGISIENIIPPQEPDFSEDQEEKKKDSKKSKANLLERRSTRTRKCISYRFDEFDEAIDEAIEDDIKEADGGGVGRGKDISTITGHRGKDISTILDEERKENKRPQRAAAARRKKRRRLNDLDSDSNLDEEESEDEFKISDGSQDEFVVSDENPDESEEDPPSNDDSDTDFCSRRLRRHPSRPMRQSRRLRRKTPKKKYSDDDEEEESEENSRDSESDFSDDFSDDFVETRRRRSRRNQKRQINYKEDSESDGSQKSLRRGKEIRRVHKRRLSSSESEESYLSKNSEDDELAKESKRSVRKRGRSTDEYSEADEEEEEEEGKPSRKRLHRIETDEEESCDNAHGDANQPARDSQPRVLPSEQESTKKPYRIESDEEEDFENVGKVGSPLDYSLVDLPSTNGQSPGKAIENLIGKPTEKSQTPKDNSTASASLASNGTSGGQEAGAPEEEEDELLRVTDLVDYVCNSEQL
UniProt Q92930, sequence (Q92930 whole entry, looked up): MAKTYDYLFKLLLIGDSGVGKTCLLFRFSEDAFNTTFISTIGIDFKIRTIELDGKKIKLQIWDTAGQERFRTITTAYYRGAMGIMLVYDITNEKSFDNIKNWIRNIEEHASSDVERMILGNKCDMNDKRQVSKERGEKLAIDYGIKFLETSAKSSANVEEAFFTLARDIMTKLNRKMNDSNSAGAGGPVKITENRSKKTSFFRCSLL
UniProt Q9BXP2, sequence (Q9BXP2 whole entry, looked up): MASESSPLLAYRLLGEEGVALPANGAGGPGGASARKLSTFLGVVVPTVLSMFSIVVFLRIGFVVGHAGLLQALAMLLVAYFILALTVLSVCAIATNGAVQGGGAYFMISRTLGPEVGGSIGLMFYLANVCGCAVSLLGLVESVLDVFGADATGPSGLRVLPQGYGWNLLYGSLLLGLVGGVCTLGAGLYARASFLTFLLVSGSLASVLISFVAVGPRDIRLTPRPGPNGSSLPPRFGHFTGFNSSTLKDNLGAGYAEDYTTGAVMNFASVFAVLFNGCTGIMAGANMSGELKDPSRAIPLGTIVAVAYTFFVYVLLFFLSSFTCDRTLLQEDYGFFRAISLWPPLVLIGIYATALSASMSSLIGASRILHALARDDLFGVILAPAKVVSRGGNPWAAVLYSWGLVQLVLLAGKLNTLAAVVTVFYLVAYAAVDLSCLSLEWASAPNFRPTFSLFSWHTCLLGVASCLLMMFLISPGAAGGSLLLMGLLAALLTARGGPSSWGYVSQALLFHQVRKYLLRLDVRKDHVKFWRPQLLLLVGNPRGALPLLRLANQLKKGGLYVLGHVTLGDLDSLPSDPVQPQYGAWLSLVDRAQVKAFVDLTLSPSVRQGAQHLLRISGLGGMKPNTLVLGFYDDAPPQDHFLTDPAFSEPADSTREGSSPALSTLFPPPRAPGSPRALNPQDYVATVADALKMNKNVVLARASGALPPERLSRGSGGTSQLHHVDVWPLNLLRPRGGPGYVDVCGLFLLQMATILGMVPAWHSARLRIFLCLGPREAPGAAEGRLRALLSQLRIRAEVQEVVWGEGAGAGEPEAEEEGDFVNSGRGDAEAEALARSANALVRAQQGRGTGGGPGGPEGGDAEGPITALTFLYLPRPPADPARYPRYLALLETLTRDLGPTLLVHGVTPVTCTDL
UniProt Q92878, sequence (Q92878 whole entry, looked up): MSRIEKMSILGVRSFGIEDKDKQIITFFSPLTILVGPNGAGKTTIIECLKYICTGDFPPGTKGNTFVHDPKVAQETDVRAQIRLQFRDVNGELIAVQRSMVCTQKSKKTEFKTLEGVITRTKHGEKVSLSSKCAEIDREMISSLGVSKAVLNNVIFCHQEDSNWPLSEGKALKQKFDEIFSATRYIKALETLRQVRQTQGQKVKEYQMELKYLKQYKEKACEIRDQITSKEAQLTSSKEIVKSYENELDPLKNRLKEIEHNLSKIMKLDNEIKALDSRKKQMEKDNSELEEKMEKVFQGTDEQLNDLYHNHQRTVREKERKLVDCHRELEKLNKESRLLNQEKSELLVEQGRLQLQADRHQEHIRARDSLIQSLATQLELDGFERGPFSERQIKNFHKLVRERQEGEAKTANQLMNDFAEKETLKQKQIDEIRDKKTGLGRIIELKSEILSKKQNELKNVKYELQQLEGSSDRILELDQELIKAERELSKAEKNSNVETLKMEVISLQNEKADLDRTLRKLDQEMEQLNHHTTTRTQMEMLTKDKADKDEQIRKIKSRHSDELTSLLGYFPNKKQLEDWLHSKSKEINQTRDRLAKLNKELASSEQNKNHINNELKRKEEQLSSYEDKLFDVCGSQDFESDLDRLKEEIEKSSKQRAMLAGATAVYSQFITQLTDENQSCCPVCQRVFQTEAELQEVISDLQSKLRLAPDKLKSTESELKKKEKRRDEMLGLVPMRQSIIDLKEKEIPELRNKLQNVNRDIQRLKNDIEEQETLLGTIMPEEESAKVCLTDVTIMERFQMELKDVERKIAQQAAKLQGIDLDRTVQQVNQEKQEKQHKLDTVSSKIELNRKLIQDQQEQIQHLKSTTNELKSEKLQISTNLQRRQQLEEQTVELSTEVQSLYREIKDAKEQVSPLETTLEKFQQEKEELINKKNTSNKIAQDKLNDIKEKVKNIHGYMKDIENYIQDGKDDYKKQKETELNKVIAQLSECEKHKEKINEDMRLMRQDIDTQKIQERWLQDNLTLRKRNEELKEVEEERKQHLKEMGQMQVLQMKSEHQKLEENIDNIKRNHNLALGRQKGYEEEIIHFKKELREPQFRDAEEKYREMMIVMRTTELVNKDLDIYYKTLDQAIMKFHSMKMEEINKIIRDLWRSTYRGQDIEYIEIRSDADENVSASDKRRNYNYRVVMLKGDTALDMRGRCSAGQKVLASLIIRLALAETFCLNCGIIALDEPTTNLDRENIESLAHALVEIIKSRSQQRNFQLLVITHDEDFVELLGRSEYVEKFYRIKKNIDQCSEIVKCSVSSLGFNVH
UniProt Q96ER3, sequence (Q96ER3 whole entry, looked up): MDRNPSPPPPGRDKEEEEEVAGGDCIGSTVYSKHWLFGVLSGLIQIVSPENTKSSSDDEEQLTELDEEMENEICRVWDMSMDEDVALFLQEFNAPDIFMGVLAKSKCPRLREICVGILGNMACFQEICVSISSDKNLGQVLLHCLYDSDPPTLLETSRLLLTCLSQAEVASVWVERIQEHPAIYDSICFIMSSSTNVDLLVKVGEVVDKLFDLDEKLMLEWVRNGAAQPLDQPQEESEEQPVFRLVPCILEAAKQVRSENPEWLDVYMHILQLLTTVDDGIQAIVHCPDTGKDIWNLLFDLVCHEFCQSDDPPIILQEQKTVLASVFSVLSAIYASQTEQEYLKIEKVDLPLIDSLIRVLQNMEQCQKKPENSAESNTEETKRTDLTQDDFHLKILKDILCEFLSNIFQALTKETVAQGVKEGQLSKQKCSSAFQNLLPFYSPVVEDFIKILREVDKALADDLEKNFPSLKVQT
UniProt P51151, sequence (P51151 whole entry, looked up): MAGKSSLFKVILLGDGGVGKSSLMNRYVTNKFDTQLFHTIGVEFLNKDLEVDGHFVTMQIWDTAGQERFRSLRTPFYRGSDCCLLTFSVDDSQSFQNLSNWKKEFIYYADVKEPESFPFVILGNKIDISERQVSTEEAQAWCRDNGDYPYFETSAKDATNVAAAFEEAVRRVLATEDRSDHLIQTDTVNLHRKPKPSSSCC
UniProt Q96EE3, sequence (Q96EE3 whole entry, looked up): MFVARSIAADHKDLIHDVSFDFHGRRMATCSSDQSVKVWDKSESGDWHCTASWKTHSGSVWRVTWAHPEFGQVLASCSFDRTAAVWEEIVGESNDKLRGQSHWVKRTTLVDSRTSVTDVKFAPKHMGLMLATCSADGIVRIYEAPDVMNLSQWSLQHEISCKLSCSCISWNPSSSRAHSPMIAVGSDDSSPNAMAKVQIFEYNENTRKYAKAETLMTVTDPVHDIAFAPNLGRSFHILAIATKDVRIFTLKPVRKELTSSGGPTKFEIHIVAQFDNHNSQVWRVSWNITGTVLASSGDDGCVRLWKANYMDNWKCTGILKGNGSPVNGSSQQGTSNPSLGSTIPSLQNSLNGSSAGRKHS
UniProt O14796, sequence (O14796 whole entry, looked up): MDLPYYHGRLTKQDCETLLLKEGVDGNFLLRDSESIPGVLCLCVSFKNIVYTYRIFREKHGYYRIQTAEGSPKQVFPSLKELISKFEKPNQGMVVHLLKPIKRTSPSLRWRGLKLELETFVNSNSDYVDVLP

| Target | log2 fold change [1] | log2 fold change [2] | log2 fold change [3] | log2 fold change [4] | log2 fold change (Nexturastat A) | log2 fold change (vemurafenib) | log2 fold change [5] | log2 fold change [6] | log2 fold change (givinostat) | log2 fold change (barasertib) |
| --- | --- | --- | --- | --- | --- | --- | --- | --- | --- | --- |
| RBM26 isoform 3 (UniProt Q5T8P6) | 0.017 | – | – | – | – | – | – | – | – | – |
| SCPEP1 (UniProt Q9HB40) | -0.003 | 0.016 | 0.05 | 0.022 | -0.035 | 0.002 | 0.013 | -0.028 | -0.031 | 0.012 |
| SLC12A9 (UniProt Q9BXP2) | -0.007 | 0.056 | -0.04 | 0.005 | -0.008 | 0.017 | -0.012 | -0.059 | -0.014 | 0.083 |
| SH2D1B (UniProt O14796) | -0.781 | 0.013 | -0.01 | -0.011 | 0.143 | 0.048 | -0.135 | -0.146 | -0.028 | – |
| RUNX1 isoform 8 (UniProt Q01196) | 0.236 | 0.018 | 0.059 | -0.045 | -0.231 | -0.026 | 0.046 | 0.088 | 0.076 | -0.058 |
| RDH11 (UniProt Q8TC12) | 0.068 | -0.054 | 0.019 | -0.016 | 0.011 | 0.042 | 0.035 | 0.007 | 0.066 | 0.057 |
| SEH1L isoform 1 (UniProt Q96EE3) | -0.004 | 0.015 | 0.005 | -0.019 | 0.011 | 0.005 | 0.048 | -0.033 | 0.005 | 0.008 |
| RAB9A (UniProt P51151) | 0.036 | 0.033 | 0.017 | 0.018 | 0.017 | -0.012 | -0.024 | 0.003 | 0.054 | -0.011 |
| RIOK3 (UniProt O14730) | 0.026 | 0.021 | 0.009 | 0.014 | -0.094 | -0.012 | -0.012 | 0.011 | -0.003 | -0.003 |
| RAVER1 (UniProt E9PAU2) | 0.144 | -0.075 | -0.025 | 0.144 | -0.046 | -0.1 | 0.067 | 0.293 | 0.131 | 0.099 |
| RPS25 (UniProt P62851) | 0.009 | 0 | -0.03 | 0 | 0.11 | -0.08 | -0.102 | 0.06 | 0.042 | -0.075 |
| RAB8B (UniProt Q92930) | 0.055 | 0.013 | 0.073 | 0.081 | -0.082 | 0.192 | 0.018 | 0.109 | -0.014 | -0.016 |
| SAAL1 (UniProt Q96ER3) | 0.004 | -0.008 | 0.006 | 0.009 | -0.078 | -0.017 | 0.035 | -0.014 | -0.059 | 0.046 |
| RSRC1 (UniProt Q96IZ7) | 0.041 | 0.013 | 0.006 | 0.056 | 0.02 | -0.046 | 0.004 | -0.026 | 0.019 | -0.031 |
| RAF1 isoform 2 (UniProt P04049) | 0.317 | 0.056 | 0.078 | -0.043 | 0.077 | 0.17 | 0.438 | -0.113 | 0.016 | 0.044 |
| RETREG3 (UniProt Q86VR2) | -0.006 | 0.014 | 0.148 | 0.13 | 0.062 | 0.043 | 0.055 | -0.044 | -0.048 | 0.023 |

| Target | log2 fold change [1] | log2 fold change [2] | log2 fold change [3] | log2 fold change [4] | log2 fold change (Nexturastat A) | log2 fold change (vemurafenib) | log2 fold change [5] | log2 fold change [6] | log2 fold change (givinostat) | log2 fold change (barasertib) |
| --- | --- | --- | --- | --- | --- | --- | --- | --- | --- | --- |
| RECQL (UniProt P46063) | 0.028 | -0.012 | 0.011 | 0.039 | -0.002 | -0.009 | 0.063 | -0.007 | 0.038 | -0.002 |
| RCOR1 (UniProt Q9UKL0) | -0.061 | -0.089 | 0.037 | 0.021 | 0.054 | 0.016 | 0.029 | -0.032 | 0.114 | 0.01 |
| RSF1 (UniProt Q96T23) | 0.111 | -0.112 | -0.015 | 0.217 | -0.091 | 0.119 | 0.052 | 0.029 | 0.084 | 0.095 |
| SCO2 (UniProt O43819) | -0.487 (active) | -0.079 | 0.029 | -0.003 | 0.269 | 0.05 | 0.029 | 0.059 | 0.03 | 0.153 |
| RAB3GAP2 (UniProt Q9H2M9) | -0.001 | -0.018 | 0.017 | -0.029 | 0.215 | 0.06 | 0.026 | 0.092 | 0.106 | 0.068 |
| RALY (UniProt Q9UKM9) | 0.091 | -0.021 | -0.05 | 0.105 | 0.358 | -0.056 | 0.187 | 0.005 | 0.209 | -0.138 |
| RSRC2 (UniProt Q7L4I2) | -0.048 | 0.04 | -0.058 | 0 | 0.015 | 0.007 | 0.003 | -0.063 | -0.013 | 0.01 |
| RAD50 isoform 2 (UniProt Q92878) | 0 | -0.024 | 0.004 | 0.009 | -0.005 | 0.027 | 0.038 | 0.014 | 0.026 | 0.033 |
| SETMAR (UniProt Q53H47) | 0.128 | 0.061 | -0.023 | -0.049 | -0.041 | 0.018 | 0.021 | 0.01 | -0.036 | 0.051 |
| RAB3IL1 (UniProt Q8TBN0) | 0.005 | 0.002 | 0.008 | 0.02 | -0.124 | 0.018 | 0.062 | -0.025 | -0.024 | 0.015 |
| RPS3A (UniProt D6R9B6) | -0.199 | – | – | – | – | – | – | – | – | – |
| RBM25 (UniProt P49756) | -0.032 | 0.017 | -0.007 | -0.074 | 0.02 | 0.019 | 0 | -0.093 | 0.202 | 0.035 |
| RAP1GDS1 isoform 5 (UniProt P52306) | -0.04 | -0.035 | 0.073 | 0.042 | -0.023 | -0.014 | 0.174 | 0.016 | 0.047 | 0.019 |
| RRP12 (UniProt Q5JTH9) | 0.036 | -0.012 | 0.094 | -0.043 | 0.371 | -0.087 | -0.012 | 0.074 | 0.209 | -0.018 |
| RPS3 (UniProt P23396) | 0.011 | 0.003 | -0.077 | -0.042 | 0.069 | -0.086 | -0.102 | 0.041 | 0.007 | -0.088 |
